Assay results published in the supplement of paper PMC12067093, “Discovery and optimisation of a covalent ligand for TRIM25 and its application to targeted protein ubiquitination” (Chemical Science, 2025).
About 21,000 targets were measured; listed, in parts, are those with the largest changes and a random draw of the rest.

Compound: CC1Cc2ccccc2N1C(=O)C1CCCN(C1)C(=O)CCl (mixture of isomers) [TRIM25 ligand 11 (diastereomer mixture)]
Experiment: probe-labelled cysteine peptide fold change vs DMSO (competition) (log2 fold change); higher = less target engagement (more negative = stronger competition)
Details: THP-1, incubation time: 4 h
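Note: competitive chemoproteomic profiling in live THP-1 cells with an iodoacetamide desthiobiotin (IA-DTB) probe, comparing probe-labelled peptide intensities in compound-treated cells against DMSO-treated controls.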

Chain of UniProt P46934 (P46934 whole entry, looked up): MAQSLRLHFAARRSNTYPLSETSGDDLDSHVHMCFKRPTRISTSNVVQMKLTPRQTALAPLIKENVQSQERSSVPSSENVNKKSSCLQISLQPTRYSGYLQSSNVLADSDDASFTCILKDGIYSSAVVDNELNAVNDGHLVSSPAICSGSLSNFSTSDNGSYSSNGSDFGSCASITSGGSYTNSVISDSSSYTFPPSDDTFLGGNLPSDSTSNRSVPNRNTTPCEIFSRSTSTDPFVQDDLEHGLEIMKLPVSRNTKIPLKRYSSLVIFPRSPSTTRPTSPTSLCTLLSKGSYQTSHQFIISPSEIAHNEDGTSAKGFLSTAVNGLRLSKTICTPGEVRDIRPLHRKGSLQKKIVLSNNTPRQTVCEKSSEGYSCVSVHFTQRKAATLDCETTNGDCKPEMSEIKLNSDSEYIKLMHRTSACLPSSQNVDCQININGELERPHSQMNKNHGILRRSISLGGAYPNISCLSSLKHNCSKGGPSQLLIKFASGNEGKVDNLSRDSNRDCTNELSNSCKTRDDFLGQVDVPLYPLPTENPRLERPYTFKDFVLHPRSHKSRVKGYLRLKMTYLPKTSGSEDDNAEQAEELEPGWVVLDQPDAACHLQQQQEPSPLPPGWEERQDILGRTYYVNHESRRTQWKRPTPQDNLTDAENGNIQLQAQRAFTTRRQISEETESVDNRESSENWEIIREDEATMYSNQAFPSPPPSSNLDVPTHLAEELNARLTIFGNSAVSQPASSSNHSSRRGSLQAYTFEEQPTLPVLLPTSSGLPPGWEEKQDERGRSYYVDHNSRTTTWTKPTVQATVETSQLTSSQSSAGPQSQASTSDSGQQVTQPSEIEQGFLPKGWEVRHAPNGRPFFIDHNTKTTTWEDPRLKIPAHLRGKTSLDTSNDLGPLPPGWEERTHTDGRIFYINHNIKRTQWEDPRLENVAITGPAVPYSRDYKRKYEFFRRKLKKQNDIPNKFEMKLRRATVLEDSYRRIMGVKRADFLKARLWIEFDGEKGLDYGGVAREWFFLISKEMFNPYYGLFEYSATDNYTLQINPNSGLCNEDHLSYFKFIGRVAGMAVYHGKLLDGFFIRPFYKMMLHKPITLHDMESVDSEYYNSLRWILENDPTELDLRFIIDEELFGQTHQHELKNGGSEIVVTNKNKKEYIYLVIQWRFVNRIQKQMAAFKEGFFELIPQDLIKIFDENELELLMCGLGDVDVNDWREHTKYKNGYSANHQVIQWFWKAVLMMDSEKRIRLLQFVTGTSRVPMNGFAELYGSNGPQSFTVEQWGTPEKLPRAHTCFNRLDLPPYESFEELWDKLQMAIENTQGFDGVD
Chain of UniProt Q7Z628 (Q7Z628 whole entry, looked up): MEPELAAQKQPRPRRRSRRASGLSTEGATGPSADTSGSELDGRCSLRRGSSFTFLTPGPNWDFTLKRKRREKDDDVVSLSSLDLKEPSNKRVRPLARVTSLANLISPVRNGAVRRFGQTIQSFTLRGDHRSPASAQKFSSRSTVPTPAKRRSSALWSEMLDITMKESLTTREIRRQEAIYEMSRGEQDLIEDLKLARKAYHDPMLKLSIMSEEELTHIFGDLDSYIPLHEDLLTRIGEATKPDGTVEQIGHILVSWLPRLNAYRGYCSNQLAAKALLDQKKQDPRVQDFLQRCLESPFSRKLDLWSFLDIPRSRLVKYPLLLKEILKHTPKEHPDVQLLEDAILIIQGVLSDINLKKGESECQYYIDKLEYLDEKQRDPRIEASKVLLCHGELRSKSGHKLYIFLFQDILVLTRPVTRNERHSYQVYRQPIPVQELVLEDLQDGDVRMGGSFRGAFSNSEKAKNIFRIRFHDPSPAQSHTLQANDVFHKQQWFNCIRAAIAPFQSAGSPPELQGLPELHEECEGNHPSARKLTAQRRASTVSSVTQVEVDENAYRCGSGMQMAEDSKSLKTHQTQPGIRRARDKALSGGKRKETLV
Chain of UniProt Q9NR12 (Q9NR12 whole entry, looked up): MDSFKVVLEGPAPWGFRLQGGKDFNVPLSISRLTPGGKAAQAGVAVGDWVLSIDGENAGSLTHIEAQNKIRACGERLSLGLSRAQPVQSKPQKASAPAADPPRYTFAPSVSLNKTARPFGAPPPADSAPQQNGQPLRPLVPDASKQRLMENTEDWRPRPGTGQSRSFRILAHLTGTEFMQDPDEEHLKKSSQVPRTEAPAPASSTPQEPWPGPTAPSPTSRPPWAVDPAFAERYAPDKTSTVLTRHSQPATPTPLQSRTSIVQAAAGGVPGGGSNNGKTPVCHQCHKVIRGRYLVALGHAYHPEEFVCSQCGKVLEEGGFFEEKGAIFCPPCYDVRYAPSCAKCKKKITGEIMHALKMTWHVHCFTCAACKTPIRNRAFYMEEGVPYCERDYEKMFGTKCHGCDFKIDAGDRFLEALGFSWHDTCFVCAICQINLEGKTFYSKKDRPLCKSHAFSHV
Chain of UniProt Q8TEA1 (Q8TEA1 whole entry): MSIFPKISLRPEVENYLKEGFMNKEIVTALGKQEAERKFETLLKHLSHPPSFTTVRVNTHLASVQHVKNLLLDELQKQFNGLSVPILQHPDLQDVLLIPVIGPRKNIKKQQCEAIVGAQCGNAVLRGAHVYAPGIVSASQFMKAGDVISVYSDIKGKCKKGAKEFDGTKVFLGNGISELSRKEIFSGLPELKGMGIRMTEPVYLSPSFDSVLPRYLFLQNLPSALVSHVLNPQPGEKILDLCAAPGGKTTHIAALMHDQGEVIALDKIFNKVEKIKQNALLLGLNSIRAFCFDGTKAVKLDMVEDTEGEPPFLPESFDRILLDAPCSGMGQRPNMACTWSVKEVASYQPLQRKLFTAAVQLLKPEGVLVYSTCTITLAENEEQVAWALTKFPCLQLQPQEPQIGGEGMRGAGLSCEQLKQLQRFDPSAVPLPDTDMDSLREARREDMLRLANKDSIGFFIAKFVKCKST
Chain of UniProt P19404 (P19404 whole entry): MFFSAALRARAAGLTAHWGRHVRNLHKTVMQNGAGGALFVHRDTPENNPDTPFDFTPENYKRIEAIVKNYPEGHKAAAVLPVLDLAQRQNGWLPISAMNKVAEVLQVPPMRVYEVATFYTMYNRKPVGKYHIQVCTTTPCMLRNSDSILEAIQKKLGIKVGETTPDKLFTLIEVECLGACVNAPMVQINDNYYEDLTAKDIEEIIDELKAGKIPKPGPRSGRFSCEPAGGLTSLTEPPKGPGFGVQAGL
Chain of UniProt O96028 (O96028 whole entry, looked up): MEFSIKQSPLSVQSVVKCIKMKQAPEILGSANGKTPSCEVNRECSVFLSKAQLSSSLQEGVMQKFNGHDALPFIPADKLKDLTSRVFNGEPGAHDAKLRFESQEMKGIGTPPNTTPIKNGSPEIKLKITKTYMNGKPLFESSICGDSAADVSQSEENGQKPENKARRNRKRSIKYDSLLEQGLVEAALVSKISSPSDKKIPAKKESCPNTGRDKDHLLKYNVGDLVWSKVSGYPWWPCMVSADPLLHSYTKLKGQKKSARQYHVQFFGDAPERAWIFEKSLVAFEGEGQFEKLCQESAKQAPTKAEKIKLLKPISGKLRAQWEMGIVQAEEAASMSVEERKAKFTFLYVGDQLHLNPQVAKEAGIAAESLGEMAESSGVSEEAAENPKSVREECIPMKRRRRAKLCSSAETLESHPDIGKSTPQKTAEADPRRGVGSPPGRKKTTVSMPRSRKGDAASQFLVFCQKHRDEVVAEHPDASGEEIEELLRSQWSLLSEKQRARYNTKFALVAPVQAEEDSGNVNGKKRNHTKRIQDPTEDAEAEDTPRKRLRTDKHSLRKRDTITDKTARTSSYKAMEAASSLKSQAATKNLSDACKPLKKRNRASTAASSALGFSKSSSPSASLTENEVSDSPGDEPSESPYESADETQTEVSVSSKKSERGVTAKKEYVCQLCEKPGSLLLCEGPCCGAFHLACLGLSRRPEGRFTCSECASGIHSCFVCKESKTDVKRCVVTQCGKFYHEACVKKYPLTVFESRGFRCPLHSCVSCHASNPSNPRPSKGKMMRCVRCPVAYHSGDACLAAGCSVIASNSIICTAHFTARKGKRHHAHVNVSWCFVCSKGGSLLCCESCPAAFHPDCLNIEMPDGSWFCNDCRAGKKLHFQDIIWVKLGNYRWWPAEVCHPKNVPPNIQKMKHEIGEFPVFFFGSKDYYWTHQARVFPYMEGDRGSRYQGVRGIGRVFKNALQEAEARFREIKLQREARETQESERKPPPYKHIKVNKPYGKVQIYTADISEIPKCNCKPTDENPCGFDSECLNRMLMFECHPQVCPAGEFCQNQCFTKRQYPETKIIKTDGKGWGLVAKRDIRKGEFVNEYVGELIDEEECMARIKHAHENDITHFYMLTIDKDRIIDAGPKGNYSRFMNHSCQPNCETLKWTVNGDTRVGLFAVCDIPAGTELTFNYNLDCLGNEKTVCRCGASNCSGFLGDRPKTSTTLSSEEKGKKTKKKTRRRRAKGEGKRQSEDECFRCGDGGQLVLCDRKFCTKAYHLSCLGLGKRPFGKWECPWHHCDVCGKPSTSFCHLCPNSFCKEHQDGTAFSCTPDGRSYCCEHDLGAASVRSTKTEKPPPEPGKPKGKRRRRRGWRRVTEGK
Chain of UniProt Q15365 (Q15365 whole entry, looked up): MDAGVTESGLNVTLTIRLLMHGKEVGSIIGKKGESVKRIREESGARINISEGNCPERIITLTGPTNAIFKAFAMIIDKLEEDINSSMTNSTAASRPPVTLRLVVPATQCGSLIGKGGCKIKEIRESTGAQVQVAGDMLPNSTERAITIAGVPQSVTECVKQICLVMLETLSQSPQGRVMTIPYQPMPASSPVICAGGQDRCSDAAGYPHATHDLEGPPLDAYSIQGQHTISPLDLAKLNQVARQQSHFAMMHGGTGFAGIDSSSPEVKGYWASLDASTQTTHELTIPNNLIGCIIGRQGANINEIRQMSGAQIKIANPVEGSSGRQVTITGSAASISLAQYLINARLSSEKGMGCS
Chain of UniProt Q56VL3 (Q56VL3 whole entry, looked up): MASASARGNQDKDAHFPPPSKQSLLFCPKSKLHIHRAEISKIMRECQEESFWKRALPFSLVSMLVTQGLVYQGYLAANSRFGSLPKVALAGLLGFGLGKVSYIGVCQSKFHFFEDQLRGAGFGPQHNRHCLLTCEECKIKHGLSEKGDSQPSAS

Target	probe-labelled cysteine peptide fold change (10 µM)	probe-labelled cysteine peptide fold change (50 µM)
NET1_Q7Z628_267_GYCSNQLAAK (UniProt Q7Z628)	0.0505	0.103
NUP155_O75694_373_LYFSTCPFR (UniProt O75694)	0.15	0.262
PDLIM1_O00151_286_HRHPECYVCTDCGTNLK (UniProt O00151)	0.117	0.192
NLRX1_Q86UT6_713_CTVVAAVLGSGR (UniProt Q86UT6)	-0.136	0.223
NOC4L_Q9BVI4_509_KGPEPVPLEFIPAQGLLGRPGELCAQHFTLS (UniProt Q9BVI4)	0.0196	-0.199
PDPR_Q8NCN5_357_LVNCPETFTPDMR (UniProt Q8NCN5)	-0.0721	0.18
PARK7_Q99497_46_DPVQCSR (UniProt Q99497)	0.105	0.0666
NUDC_Q9Y266_188_WTQTLSELDLAVPFCVNFR (UniProt Q9Y266)	-0.0574	0.00376
PDHB_P11177_161_GPNGASAGVAAQHSQCFAAWYGHCPGLK (UniProt P11177)	0.0327	0.0759
PADI2_Q9Y2J8_629_GLLEPLGLECTFIDDISAYHK (UniProt Q9Y2J8)	0.0551	0.0618
NVL_O15381_803_EASICALR (UniProt O15381)	0.0326	0.175
NUP107_P57740_749_EHLCIR (UniProt P57740)	0.128	0.0884
NOP58_Q9Y2X3_106_LNLSCIHSPVVNELMR (UniProt Q9Y2X3)	0.0103	0.12
NPTX1_Q15818_89_CESQSTLDPGAGEAR (UniProt Q15818)	-0.269	0.111
P3H1_Q32P28_123_CLGPPAAHSLSEEMELEFR (UniProt Q32P28)	0.411	0.646
OAT_P04181_150_VLPMNTGVEAGETACK (UniProt P04181)	0.0276	0.0487
NSUN5P1_Q3KNT7-3_149_AAAGACTPPCT<|>NSUN5_Q96P11-2_461_AAAGACTPPCT (UniProt Q96P11+Q3KNT7)	0.129	-0.0921
PDCD2L_Q9BRP1_191_LQDAVLGAAHPVPPGLPLFLPYYICVADEDDYRDFVNLDHAHSLLR (UniProt Q9BRP1)	-0.928	0.29
NEDD4_P46934-4_4_ATCAVEVFGLLEDEENSR (UniProt P46934)	-0.669	-0.509
NPM3_O75607_79_VEEEDDAEHVLALTMLCLTEGAKDECNVVEVVAR (UniProt O75607)	-0.083	0.00371
NUP133_Q8WUM0_457_IVFNAQGDSVLGAGACGGVPIIFSR (UniProt Q8WUM0)	-0.146	-0.142
PDS5B_Q9NTI5_732_YAIHCIHAIFSSK (UniProt Q9NTI5)	-0.00231	0.0228
PCBP1_Q15365_293_GYWASLDASTQTTHELTIPNNLIGCIIGR (UniProt Q15365)	-0.0964	-0.174
OCIAD2_Q56VL3_106_VSYIGVCQSK (UniProt Q56VL3)	-0.0503	0.116
NSUN6_Q8TEA1_242_ILDLCAAPGGK (UniProt Q8TEA1)	0.157	-0.0703
NEMF_O60524_575_YLTPGDIYVHADLHGATSCVIK (UniProt O60524)	0.0554	0.13
PCDH17_O14917_335_DLGPNPIPAHCK (UniProt O14917)	0.6	0.546

Target	probe-labelled cysteine peptide fold change (10 µM)	probe-labelled cysteine peptide fold change (50 µM)
PASK_Q96RG2_759+761_ELFFSDQTDQTSSNCSCATSELR (UniProt Q96RG2)	0.0516	0.0688
PAK3_O75914_424_LTDFGFCAQITPEQSKR (UniProt O75914)	-0.27	-0.161
OPLAH_O14841_408_LLPASFPCIFGPGENQPLSPEASR (UniProt O14841)	-0.283	-0.252
OSBPL1A_Q9BXW6_340_EDWLEAIEEHSAYSTHYCSQDQLTDEEEEDTVSAADLKK (UniProt Q9BXW6)	0.199	-0.153
NFIX_Q14938_6_MYSPYCLTQDEFHPFIEALLPHVR (UniProt Q14938)	0.072	-0.567
NF1_P21359_1016_LCQLVEVMMAR (UniProt P21359)	0.0549	0.181
PCNA_P12004_135_LMDLDVEQLGIPEQEYSCVVK (UniProt P12004)	-0.113	0.0916
NDUFB7_P17568_90_HDWDYCEHR (UniProt P17568)	0.161	0.191
NDC1_Q9BTX1_9_ATAVSRPCAGR (UniProt Q9BTX1)	0.00914	-0.136
OS9_Q13438_181_CDLNGRPR (UniProt Q13438)	0.0235	0.139
NUP188_Q5SRE5_161_VEYADCVDK (UniProt Q5SRE5)	0.394	0.321
NDUFV2_P19404_135+140_YHIQVCTTTPCMLR (UniProt P19404)	0.0444	-0.234
NSUN2_Q08J23_673+678_YEPDSANPDALQCPIVLCGWR (UniProt Q08J23)	0.0479	0.0634
NDUFB10_O96000_119_EGQNYQQNCIK (UniProt O96000)	-0.0835	-0.0614
NEMF_O60524_663_VDESCVWR (UniProt O60524)	0.233	0.569
PAFAH1B1_P43034_281_EHEHVVECISWAPESSYSSISEATGSETK (UniProt P43034)	-0.156	0.158
PCBP3_P57721_141_LVVPASQCGSLIGK (UniProt P57721)	-0.0567	-0.121
NUP43_Q8NFH3_222_VPLHCVDRHPNQQHVVATGGQDGMLSIWDVR (UniProt Q8NFH3)	0.271	0.0847
NVL_O15381_431_FDREICLGIPDEASR (UniProt O15381)	-0.0502	0.0728
NOL10_Q9BSC4_147_DFSYHYPSCDLYFVGASSEVYR (UniProt Q9BSC4)	-0.459	-0.299
NIT2_Q9NQR4_153_VGLGICYDMR (UniProt Q9NQR4)	-0.261	-1.18
NIPBL_Q6KC79_304_GSRPPLILQSQSLPCSSPR (UniProt Q6KC79)	0.204	0.00224
PARK7_Q99497_46_VTVAGLAGKDPVQCSR (UniProt Q99497)	-0.13	-0.213
PDCD4_Q53EL6_288_GTVDCVQAR (UniProt Q53EL6)	0.164	0.233
OSBPL9_Q96SU4_577_SILTVPWVELGGECNINCSK (UniProt Q96SU4)	0.311	0.198
NUP160_Q12769_1042_QLVVVLCER (UniProt Q12769)	0.25	0.0629
OAS3_Q9Y6K5_350_AGCSGLGHPIQLDPNQK (UniProt Q9Y6K5)	-0.0319	-0.0671

Target	probe-labelled cysteine peptide fold change (10 µM)	probe-labelled cysteine peptide fold change (50 µM)
P4HA1_P13674_293_QKYEMLCR (UniProt P13674)	-0.0868	-0.162
NDRG3_Q9UGV2_30_NFQDFDCQEHDIETTHGVVHVTIR (UniProt Q9UGV2)	0.0929	0.0549
PARP14_Q460N5_1274_ECSQQAQQR (UniProt Q460N5)	0.0962	-0.0412
NUDT4B_A0A024RBG1_28_AACLCFR<|>NUDT3_O95989_25_AACLCFR<|>NUDT10_Q8NFP7_24_AACLCFR<|>NUDT11_Q96G61_24_AACLCFR<|>NUDT4_Q9NZJ9_25_AACLCFR (UniProt Q9NZJ9+Q8NFP7+Q96G61+O95989)	0.153	0.0838
NUP205_Q92621_1032_TCLHAILNILEK (UniProt Q92621)	0.00038	-0.0819
NSUN5_Q96P11_308_YHEVHYILLDPSCSGSGMPSR (UniProt Q96P11)	-0.725	-0.0597
OSGEP_Q9NPF4_160_IFGETIDIAVGNCLDR (UniProt Q9NPF4)	0.0104	-0.0314
NUP133_Q8WUM0_700+702_EVSQVDTICECLLEHEEQVLR (UniProt Q8WUM0)	0.507	0.631
NVL_O15381_460_LPQAFDFCHLAHLTPGFVGADLMALCR (UniProt O15381)	-0.219	-0.00784
PABPC4_Q13310-3_488_VGSECPDR (UniProt Q13310)	-0.118	-0.166
PARP1_P09874_908_SANYCHTSQGDPIGLILLGEVALGNMYELK (UniProt P09874)	-0.146	-0.761
NSD2_O96028_1102_KGEFVNEYVGELIDEEECMAR (UniProt O96028)	-0.163	-0.0932
OSBPL1A_Q9BXW6_520_DCGGGDALSNGIK (UniProt Q9BXW6)	0.00496	0.0314
P4HB_P07237_312_ILEFFGLKKEECPAVR (UniProt P07237)	-0.567	-0.501
NDUFAF4_Q9P032_87_AAETCQEPK (UniProt Q9P032)	-0.0492	-0.243
NSUN5_Q96P11_278+279_AGVSCCELAEEDFLAVSPSDPR (UniProt Q96P11)	0.234	-0.117
NECAP2_Q9NVZ3_11_MEESGYESVLCVKPDVHVYR (UniProt Q9NVZ3)	-0.174	-0.048
NUP98_P52948_1711_HIQQVDCSGNDLEQLHIK (UniProt P52948)	0.207	0.108
NPM1_P06748_21_MEDSMDMDMSPLRPQNYLFGCELK (UniProt P06748)	-0.279	-0.642
PDLIM7_Q9NR12_370_MTWHVHCFTCAACK (UniProt Q9NR12)	-0.0568	0.119
PCID2_Q5JVF3_25_DGASCAELVSFK (UniProt Q5JVF3)	-0.115	-0.0805
OSBPL3_Q9H4L5_114_CIDLDTEEHIYHLK (UniProt Q9H4L5)	-0.0859	0.0383
ORC5_O43913_10_PHLENVVLCR (UniProt O43913)	-0.0683	-0.0422
NOB1_Q9ULX3_147_GHSACEPENLEFSSFMFWR (UniProt Q9ULX3)	-0.0264	-0.119
PARP1_P09874_845_IEREGECQR (UniProt P09874)	-0.00747	0.129
NT5DC1_Q5TFE4_139_YYFYDNYFDLPGALLCAR (UniProt Q5TFE4)	0.416	0.718
